Screen size: about 5,500 compounds; about 2,000 (36%) were called active. Another 18% or so got no clear call; they are omitted. The list shows a part of the results. Unmarked numbers belong to inactive results. Cut-off read from the data, not from the text of the source: active = normalized growth mostly below about 0.91 (no sharp cut-off); inconclusive = no clear call, values can overlap the other calls; inactive = mostly above about 0.92.
Experiment: chemical genetic growth profiling, strain panel (AID 1159580);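 note: tested at 20 µM; growth read once vehicle control cultures reached saturation at 30 °C; 1 = growth at the plate median or of vehicle wells; lower values mean less growth of the strain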
Conditions: S. cerevisiae deletion strains, growth OD
[1] = locus YAR019C, strain CDC15, stronger effect = lower value
[2] = locus YBL105C, strain PKC1, stronger effect = lower value
[3] = locus YBR135W, strain CKS1, stronger effect = lower value
[4] = locus YBR136W, strain MEC1, stronger effect = lower value
[5] = locus YBR160W, strain CDC28, stronger effect = lower value
[6] = locus YDL017W, strain CDC7, stronger effect = lower value
[7] = locus YDL028C, strain MPS1, stronger effect = lower value
[8] = locus YDL101C, strain DUN1, stronger effect = lower value
[9] = locus YDL108W, strain KIN28, stronger effect = lower value
[10] = locus YDL132W, strain cdc53, stronger effect = lower value
[11] = locus YDL214C, strain PRR2, stronger effect = lower value
[12] = locus YDR052C, strain DBF4, stronger effect = lower value
[13] = locus YDR054C, strain cdc34, stronger effect = lower value
[14] = locus YDR226W, strain ADK1, stronger effect = lower value
[15] = locus YDR477W, strain SNF1, stronger effect = lower value
[16] = locus YER123W, strain YCK3, stronger effect = lower value
[17] = locus YER133W, strain GLC7, stronger effect = lower value
[18] = locus YFL009W, strain cdc4, stronger effect = lower value
[19] = locus YFL029C, strain CAK1, stronger effect = lower value
[20] = locus YFR003C, strain YPI1, stronger effect = lower value
[21] = locus YFR019W, strain FAB1, stronger effect = lower value
[22] = locus YFR028C, strain CDC14, stronger effect = lower value
[23] = locus YGR040W, strain KSS1, stronger effect = lower value
[24] = locus YGR052W, strain FMP48, stronger effect = lower value
[25] = locus YGR092W, strain DBF2, stronger effect = lower value
[26] = locus YHR030C, strain SLT2, stronger effect = lower value
[27] = locus YHR079C, strain IRE1, stronger effect = lower value
[28] = locus YHR082C, strain KSP1, stronger effect = lower value
[29] = locus YHR205W, strain SCH9, stronger effect = lower value
[30] = locus YIL147C, strain SLN1, stronger effect = lower value
[31] = locus YJL095W, strain BCK1, stronger effect = lower value
[32] = locus YJL128C, strain PBS2, stronger effect = lower value
[33] = locus YJL157C, strain FAR1, stronger effect = lower value
[34] = locus YJR016C, strain ILV3, stronger effect = lower value
[35] = locus YJR066W, strain TOR1 (second series), stronger effect = lower value
[36] = locus YJR066W, strain TOR1, stronger effect = lower value
[37] = locus YKL048C, strain ELM1, stronger effect = lower value
[38] = locus YKL067W, strain YNK1, stronger effect = lower value
[39] = locus YKL101W, strain HSL1, stronger effect = lower value
[40] = locus YKL193C, strain SDS22, stronger effect = lower value
[41] = locus YKL203C, strain TOR2, stronger effect = lower value
[42] = locus YLR113W, strain HOG1, stronger effect = lower value
[43] = locus YLR133W, strain CKI1, stronger effect = lower value
[44] = locus YLR403W, strain SFP1, stronger effect = lower value
[45] = locus YML070W, strain DAK1, stronger effect = lower value
[46] = locus YMR001C, strain CDC5, stronger effect = lower value
[47] = locus YMR205C, strain PFK2 (second series), stronger effect = lower value
[48] = locus YMR277W, strain FCP1, stronger effect = lower value
[49] = locus YNL006W, strain LST8, stronger effect = lower value
[50] = locus YNL020C, strain ARK1, stronger effect = lower value
[51] = locus YNL161W, strain CBK1, stronger effect = lower value
[52] = locus YNL183C, strain NPR1, stronger effect = lower value
[53] = locus YNL207W, strain RIO2, stronger effect = lower value
[54] = locus YNL222W, strain SSU72, stronger effect = lower value
[55] = locus YNL307C, strain MCK1 (second series), stronger effect = lower value
[56] = locus YOL078W, strain AVO1, stronger effect = lower value
[57] = locus YOL136C, strain PFK27, stronger effect = lower value
[58] = locus YOR061W, strain CKA2, stronger effect = lower value
[59] = locus YOR119C, strain RIO1, stronger effect = lower value
[60] = locus YOR231W, strain MKK1, stronger effect = lower value
[61] = locus YOR329C, strain SCD5, stronger effect = lower value
[62] = locus YPL031C, strain PHO85, stronger effect = lower value
[63] = locus YPL153C, strain RAD53, stronger effect = lower value
[64] = locus YPL204W, strain HRR25, stronger effect = lower value
[65] = locus YPL209C, strain IPL1, stronger effect = lower value
[66] = locus YPL256C, strain CLN2, stronger effect = lower value
[67] = locus YPR025C, strain CCL1, stronger effect = lower value
[68] = locus YPR106W, strain ISR1, stronger effect = lower value
[69] = locus YPR111W, strain DBF20, stronger effect = lower value
[70] = strain NNK1, stronger effect = lower value
[71] = strain TSCII, stronger effect = lower value

NNC(=O)c1csc(Cc2c(Cl)sc3ccc(Cl)cc23)n1
normalized growth [1]: 0.979
normalized growth [2]: 0.983
normalized growth [3]: 1
normalized growth [4]: 0.993
normalized growth [5]: 0.996
normalized growth [6]: 0.985
normalized growth [7]: 0.996
normalized growth [8]: 0.985
normalized growth [9]: 1
normalized growth [10]: 0.975
normalized growth [11]: 1.02
normalized growth [12]: 0.986
normalized growth [13]: 0.968
normalized growth [14]: 0.996
normalized growth [15]: 0.979
normalized growth [16]: 1.01
normalized growth [17]: 0.979
normalized growth [18]: 0.991
normalized growth [19]: 0.971
normalized growth [20]: 0.994
normalized growth [21]: 0.992
normalized growth [22]: 0.994
normalized growth [23]: 0.988
normalized growth [24]: 1.11
normalized growth [25]: 0.969
normalized growth [26]: 1
normalized growth [27]: 0.977
normalized growth [28]: 1.04
normalized growth [29]: 1.01
normalized growth [30]: 0.99
normalized growth [31]: 0.994
normalized growth [32]: 0.998
normalized growth [33]: 0.994
normalized growth [34]: 0.981
normalized growth [35]: 0.983
normalized growth [36]: 1.05
normalized growth [37]: 1
normalized growth [38]: 1
normalized growth [39]: 1.02
normalized growth [40]: 0.983
normalized growth [41]: 1.04
normalized growth [42]: 1.07
normalized growth [43]: 1
normalized growth [44]: 0.978
normalized growth [45]: 1.01
normalized growth [46]: 0.989
normalized growth [47]: 1.01
normalized growth [48]: 0.981
normalized growth [49]: 0.998
normalized growth [50]: 0.999
normalized growth [51]: 0.983
normalized growth [52]: 1.03
normalized growth [53]: 0.983
normalized growth [54]: 0.986
normalized growth [55]: 1.01
normalized growth [56]: 0.976
normalized growth [57]: 1
normalized growth [58]: 1.01
normalized growth [59]: 1.07
normalized growth [60]: 0.986
normalized growth [61]: 0.99
normalized growth [62]: 0.984
normalized growth [63]: 0.974
normalized growth [64]: 0.971
normalized growth [65]: 0.984
normalized growth [66]: 1.03
normalized growth [67]: 0.995
normalized growth [68]: 0.998
normalized growth [69]: 0.992
normalized growth [70]: 0.984
normalized growth [71]: 0.982

COc1ccc(C(=O)NCc2csc3ccc(Cl)cc23)cc1OC
normalized growth [1]: 0.971
normalized growth [2]: 0.97
normalized growth [3]: 0.985
normalized growth [4]: 0.975
normalized growth [5]: 0.975
normalized growth [6]: 0.982
normalized growth [7]: 0.986
normalized growth [8]: 0.973
normalized growth [9]: 0.981
normalized growth [10]: 0.979
normalized growth [11]: 0.986
normalized growth [12]: 0.971
normalized growth [13]: 0.955
normalized growth [14]: 0.975
normalized growth [15]: 0.982
normalized growth [16]: 0.977
normalized growth [17]: 0.978
normalized growth [18]: 0.97
normalized growth [19]: 0.974
normalized growth [20]: 0.977
normalized growth [21]: 1
normalized growth [22]: 0.977
normalized growth [23]: 0.994
normalized growth [24]: 1.05
normalized growth [25]: 0.981
normalized growth [26]: 1.03
normalized growth [27]: 1.01
normalized growth [28]: 1.05
normalized growth [29]: 0.972
normalized growth [30]: 0.975
normalized growth [31]: 1.05
normalized growth [32]: 0.92
normalized growth [33]: 0.988
normalized growth [34]: 0.975
normalized growth [35]: 1.01
normalized growth [36]: 1.07
normalized growth [37]: 0.98
normalized growth [38]: 0.987
normalized growth [39]: 0.994
normalized growth [40]: 0.977
normalized growth [41]: 1.05
normalized growth [42]: 0.92
normalized growth [43]: 0.976
normalized growth [44]: 0.994
normalized growth [45]: 0.983
normalized growth [46]: 0.979
normalized growth [47]: 0.986
normalized growth [48]: 0.973
normalized growth [49]: 0.983
normalized growth [50]: 0.985
normalized growth [51]: 0.975
normalized growth [52]: 0.999
normalized growth [53]: 0.962
normalized growth [54]: 0.972
normalized growth [55]: 0.972
normalized growth [56]: 0.977
normalized growth [57]: 0.98
normalized growth [58]: 1
normalized growth [59]: 1.05
normalized growth [60]: 0.983
normalized growth [61]: 0.975
normalized growth [62]: 0.994
normalized growth [63]: 0.995
normalized growth [64]: 0.974
normalized growth [65]: 0.972
normalized growth [66]: 0.947
normalized growth [67]: 0.976
normalized growth [68]: 0.966
normalized growth [69]: 0.954
normalized growth [70]: 0.97
normalized growth [71]: 0.984

CNC(=O)n1nc(C)c(Cc2csc3ccc(Cl)cc23)c1C
normalized growth [1]: 0.995
normalized growth [2]: 0.998
normalized growth [3]: 0.984
normalized growth [4]: 0.997
normalized growth [5]: 0.991
normalized growth [6]: 0.994
normalized growth [7]: 0.997
normalized growth [8]: 1.01
normalized growth [9]: 0.993
normalized growth [10]: 1
normalized growth [11]: 0.943
normalized growth [12]: 1
normalized growth [13]: 0.99
normalized growth [14]: 0.99
normalized growth [15]: 0.976
normalized growth [16]: 0.906
normalized growth [17]: 0.959
normalized growth [18]: 0.999
normalized growth [19]: 0.993
normalized growth [20]: 0.993
normalized growth [21]: 0.928
normalized growth [22]: 0.978
normalized growth [23]: 0.95
normalized growth [24]: 0.989
normalized growth [25]: 0.949
normalized growth [26]: 0.935
normalized growth [27]: 0.893
normalized growth [28]: 0.936
normalized growth [29]: 0.921
normalized growth [30]: 0.993
normalized growth [31]: 0.94
normalized growth [32]: 0.934
normalized growth [33]: 0.961
normalized growth [34]: 0.994
normalized growth [35]: 0.931
normalized growth [36]: 1.02
normalized growth [37]: 0.983
normalized growth [38]: 0.91
normalized growth [39]: 0.951
normalized growth [40]: 0.991
normalized growth [41]: 0.996
normalized growth [42]: 0.902
normalized growth [43]: 0.937
normalized growth [44]: 0.942
normalized growth [45]: 0.917
normalized growth [46]: 0.988
normalized growth [47]: 0.933
normalized growth [48]: 0.988
normalized growth [49]: 0.988
normalized growth [50]: 0.934
normalized growth [51]: 0.993
normalized growth [52]: 0.896
normalized growth [53]: 0.993
normalized growth [54]: 0.992
normalized growth [55]: 0.925
normalized growth [56]: 0.991
normalized growth [57]: 0.926
normalized growth [58]: 0.957
normalized growth [59]: 1.03
normalized growth [60]: 0.894
normalized growth [61]: 0.997
normalized growth [62]: 0.966
normalized growth [63]: 0.936
normalized growth [64]: 0.926
normalized growth [65]: 0.993
normalized growth [66]: 0.855 (active)
normalized growth [67]: 0.998
normalized growth [68]: 0.999
normalized growth [69]: 0.979
normalized growth [70]: 0.991
normalized growth [71]: 0.989

Reference: PubChem BioAssay AID1159580 (chemical genetic matrix, 2015)
